# “And” between values parts separate entries of the source, which are not always exact repeats. Identical values can stand only once. Records with an inconclusive call do not appear. The source made the active and inactive calls. Unless noted, cut-off not given; nearly all actives show AC50 up to about 26 µM.
# How the values were obtained:
# [1] = tested on: Aerobactin synthetase IucA (Klebsiella pneumoniae); assay: inhibition of K. pneumoniae IucA enzyme – biochemical, Tocris library, absorbance (AID 1345561; call rule not given here;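 further: 100% = enzyme without compound and 0% = no enzyme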); settings: purified IucA enzyme assay, absorbance (OD) read-out; stronger effect = lower value;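 tested at 8 µM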
# [2] = viability loss in pontine glioma line – cell-based, SU-DIPG-XVII, MIPE5.0, CellTiter-Glo, qHTS, dose response (AID 1347060); settings: CellTiter-Glo ATP luminescence;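 on AC50: cells exposed to compound for 48 hours before viability readout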
# [3] = viability loss in pontine glioma line – cell-based, SU-DIPG-XIII, MIPE4.0, CellTiter-Glo, qHTS, dose response (AID 1347061; cut-off not given, nearly all actives have AC50 up to about 37 µM;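 further: cells exposed to compound for 48 hours before readout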); settings: CellTiter-Glo ATP luminescence
# [4] = viability loss in pontine glioma line – cell-based, JHH-DIPG-1, MIPE4.0, CellTiter-Glo, qHTS, dose response (AID 1347062; cut-off not given, nearly all actives have AC50 up to about 27 µM;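 on AC50: cells exposed to compound for two days before readout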); settings: JHH-DIPG-1 viability, CellTiter-Glo ATP luminescence
# [5] = viability loss in pontine glioma line – cell-based, SU-DIPG-XIII, MIPE5.0, CellTiter-Glo, qHTS, dose response (AID 1347064; cut-off not given, nearly all actives have AC50 up to about 23 µM;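 on AC50: cells exposed to compound for 48 hours before the viability read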); settings: CellTiter-Glo ATP luminescence
# [6] = growth inhibition of DIPG cells – cell-based, MIPE4.0 library, CellTiter-Glo luminescence, qHTS (AID 1347066; cut-off not given, nearly all actives have AC50 up to about 30 µM;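 further: cells exposed to compound for 48 hours before readout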); settings: SU-DIPG-VI viability, CellTiter-Glo ATP luminescence
# [7] = JHH-DIPG-1 glioma cell viability, MIPE5.0 library, CellTiter-Glo luminescence, qHTS (AID 1347067); settings: JHH-DIPG-1 glioma viability, CellTiter-Glo ATP luminescence;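 further: cells exposed to compound for 48 hours before readout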
# [8] = growth inhibition of DIPG cells – cell-based, MIPE5.0 library, qHTS (AID 1347068; cut-off not given, nearly all actives have IC50 up to about 30 µM); settings: SU-DIPG-XXV viability
# [9] = viability loss with induced miR-34 in A549 – imaging, A549 dox-inducible miR-34, nuclei and caspase counts, primary screen (AID 1347080;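 active means compounds whose cell count with miR-34 switched on is under 0.7 times the count with it off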); settings: A549 miR-34 inducible, Hoechst nuclei count, 48 h
# [10] = MELAS cybrid and Rieske KO viability enhancers – cell-based, MELAS cybrids, Rieske KO mouse fibroblasts, CellTiter-Glo, primary screen (AID 1508586;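 active means mean z-score across replicates of 1.96 or higher in either the MELAS or the Rieske mutant cell line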;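 further: z relative to plate mean and SD of compound and empty wells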); settings: low glucose
# [11] = galactose survival enhancers in mitochondrial complex I cybrids – cell-based, galactose medium, ATP luminescence, primary screen (AID 1645843;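 active means z-score of at least 1.8 in each of two replicates, scored against plate mean and spread of sample wells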;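 further: positive z means more ATP and so rescue of galactose-driven cybrid death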); settings: complex I mutant cybrid cells, 72 h, stronger effect = higher value
# [12] = viability loss in pontine glioma line – cell-based, SU-DIPG-IV, MIPE4.0, CellTiter-Glo, qHTS, dose response (AID 1347063; cut-off not given, nearly all actives have AC50 up to about 30 µM;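 further: compound exposure lasted 48 hours before the viability readout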); settings: CellTiter-Glo ATP luminescence
# [13] = P. berghei load reduction in hepatocytes – cell-based, HepG2, luciferase luminescence, HepG2 viability, primary screen (AID 624349; in the data active means parasite load remaining mostly below about 12%, no sharp cut-off; inactive means mostly above about 10%;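 further: 100% = mean of DMSO negative control wells on the same plate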); settings: P. berghei liver stage in HepG2, luciferase luminescence, concentration not given here; parasite load remaining: stronger effect = lower value; viability: measured here: HepG2 viability without parasites
# [14] = viability loss in pontine glioma line – cell-based, SU-DIPG-XXV, MIPE5.0, CellTiter-Glo, qHTS, dose response (AID 1347065); settings: CellTiter-Glo ATP luminescence;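 further: cells exposed to compound for 48 hours before ATP readout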
# [15] = stronger effect = lower value, cell number ratio, induced over uninduced
# [16] = measured here: relative caspase fold change +Dox/-Dox
# [17] = measured here: total cells with miR-34 induction, stronger effect = lower value
# [18] = measured here: total cells without miR-34 induction
# [19] = MELAS cybrid survival, CellTiter-Glo 48 h, stronger effect = higher value
# [20] = Rieske KO mouse fibroblast survival, CellTiter-Glo 72 h
structure (smiles),measurement,setting,value
Cc1cc(NC(=O)Nc2ccc(N(C)C)cc2)c2cc(F)cc(F)c2n1,remaining activity,[1],98.2% (inactive)
same,outcome,[2],inactive
same,outcome,[3],inactive
same,outcome,[4],inactive
same,outcome,[5],inactive
same,outcome,[6],inactive
same,outcome,[7],inactive
same,outcome,[8],inactive
same,fold change,[9]; [15],0.902 (inactive) and 0.887 (inactive)
same,fold change,[9]; [16],0.91 and 0.717
same,cell count,[9]; [17],6380 and 7970
same,cell count,[9]; [18],7070 and 8990
same,z-score,[10]; [19],1.11 (inactive)
same,z-score,[10]; [20],-0.687
same,z-score,[11],-0.32 (inactive)
O=C1NC(=O)C(c2ccccc2[N+](=O)[O-])=C1Nc1ccc(O)c(Cl)c1,remaining activity,[1],112% (inactive)
same,outcome,[2],inactive
same,outcome,[3],inactive
same,outcome,[4],inactive
same,outcome,[12],inactive
same,outcome,[5],inactive
same,outcome,[7],inactive
same,outcome,[8],inactive
same,fold change,[9]; [15],1 (inactive) and 1.09 (inactive) and 0.982 (inactive)
same,z-score,[10]; [19],-0.406 (inactive)
same,z-score,[10]; [20],0.723
same,z-score,[11],1.65 (inactive) and 0.35 (inactive)
O=C1Nc2ccc(I)cc2/C1=C/c1cc(Br)c(O)c(Br)c1,remaining activity,[1],117% (inactive)
same,outcome,[2],inactive
same,outcome,[4],inactive
same,outcome,[5],inactive
same,outcome,[6],inactive
same,outcome,[7],inactive
same,fold change,[9]; [15],0.983 (inactive) and 1.01 (inactive) and 0.869 (inactive)
same,fold change,[9]; [16],1.44 and 1.3 and 0.748
same,cell count,[9]; [17],8580 and 4160 and 8980
same,cell count,[9]; [18],8730 and 4120 and 10300
same,z-score,[11],-0.635 (inactive) and -0.18 (inactive)
Nc1ncnc2nc(-c3ccc(N4CCOCC4)nc3)cc(-c3cccc(Br)c3)c12,parasite load remaining,[13],57.8% (inactive)
same,viability,[13],155%
same,remaining activity,[1],93.4% (inactive)
same,outcome,[2],inactive
same,outcome,[4],inactive
same,outcome,[5],inactive
same,outcome,[7],inactive
same,fold change,[9]; [15],0.949 (inactive)
same,fold change,[9]; [16],1.03
same,cell count,[9]; [17],7250
same,cell count,[9]; [18],7640
same,z-score,[11],2.27 (active)
Oc1ccc2ccccc2c1SSc1c(O)ccc2ccccc12,parasite load remaining,[13],35.3% (inactive)
same,viability,[13],87.1%
same,remaining activity,[1],112% (inactive)
same,AC50,[2],14.8 µM (active)
same,AC50,[4],23.5 µM (active)
same,AC50,[12],18.7 µM (active)
same,AC50,[5],14.8 µM (active)
same,AC50,[14],11.8 µM (active)
same,AC50,[6],23.5 µM (active)
same,AC50,[7],10.5 µM (active)
same,outcome,[8],inactive
same,fold change,[9]; [15],0.974 (inactive) and 0.952 (inactive) and 0.85 (inactive)
same,fold change,[9]; [16],1 and 0.368 and 2.34
same,cell count,[9]; [17],7700 and 7960 and 7720
same,cell count,[9]; [18],7910 and 8360 and 9070
same,z-score,[10]; [19],2.05 (active)
same,z-score,[10]; [20],-0.0374
same,z-score,[11],-1.38 (inactive) and -0.86 (inactive)
Fc1ccc(Cl)cc1-c1nc(Nc2ccncc2)c2nccnc2n1,remaining activity,[1],110% (inactive)
same,AC50,[2],23.5 µM (active)
same,outcome,[3],inactive
same,outcome,[4],inactive
same,outcome,[12],inactive
same,outcome,[6],inactive
same,outcome,[8],inactive
same,fold change,[9]; [15],0.904 (inactive)
same,fold change,[9]; [16],1.34
same,cell count,[9]; [17],8670
same,cell count,[9]; [18],9590
same,z-score,[11],1.11 (inactive)
CC(Oc1ccc(O)cc1)(P(=O)(O)O)P(=O)(O)O,remaining activity,[1],115% (inactive)
same,outcome,[2],inactive
same,outcome,[3],inactive
same,outcome,[4],inactive
same,outcome,[12],inactive
same,outcome,[5],inactive
same,outcome,[6],inactive
same,outcome,[7],inactive
same,outcome,[8],inactive
same,fold change,[9]; [15],0.98 (inactive)
same,fold change,[9]; [16],0.597
same,cell count,[9]; [17],9020
same,cell count,[9]; [18],9200
same,z-score,[11],-0.285 (inactive)
COc1cc(OC)c(NC(=O)Nc2cc(C)on2)cc1Cl,remaining activity,[1],101% (inactive)
same,outcome,[2],inactive
same,outcome,[3],inactive
same,outcome,[4],inactive
same,outcome,[12],inactive
same,outcome,[5],inactive
same,outcome,[14],inactive
same,outcome,[6],inactive
same,outcome,[7],inactive
same,fold change,[9]; [15],0.801 (inactive) and 0.945 (inactive)
same,fold change,[9]; [16],0.762 and 1.52
same,cell count,[9]; [17],8290 and 9250
same,cell count,[9]; [18],10400 and 9800
same,z-score,[10]; [19],-0.366 (inactive)
same,z-score,[10]; [20],1.34
same,z-score,[11],1.75 (inactive)
CC(C)[C@H](CO)Nc1nc(Nc2ccc(C(=O)O)c(Cl)c2)c2ncn(C(C)C)c2n1,remaining activity,[1],110% (inactive)
same,outcome,[2],inactive
same,outcome,[3],inactive
same,outcome,[5],inactive
same,AC50,[6],23.5 µM (active)
same,outcome,[7],inactive
same,outcome,[8],inactive
same,fold change,[9]; [15],0.902 (inactive)
same,fold change,[9]; [16],0.706
same,cell count,[9]; [17],8820
same,cell count,[9]; [18],9770
same,z-score,[11],0.185 (inactive)

# Source: PubChem BioAssay
